# Like-named read-outs stand apart in the source and are kept apart here.
# How the values were obtained:
# Parameters in all cases: species or system human, MV4-11 + K-562 + COLO205 + SK-N-BE2 + OVCAR-8
# [1] = system: T1, DJA1; conditions: read-out: apparent Kd; compound concentrations: 100 nM and 1000 nM (sheet 'Samples'), CATDS: 0.205535073981469; n = 1
# T1 construct: gene DNAJA1
# [2] = system: AURKB; conditions: read-out: apparent Kd, n = 1
# [3] = system: BMPR1B; conditions: read-out: apparent Kd, compound concentrations: 100 nM and 1000 nM (sheet 'Samples'), n = 1
# [4] = system: EPHB1; conditions: read-out: apparent Kd, compound concentrations: 100 nM and 1000 nM (sheet 'Samples'), n = 1
# [5] = system: EPHB6; conditions: read-out: apparent Kd, compound concentrations: 100 nM and 1000 nM (sheet 'Samples'), n = 1
# [6] = system: MAPKAPK2; conditions: read-out: apparent Kd, compound concentrations: 100 nM and 1000 nM (sheet 'Samples'), n = 1
# [7] = system: NLK; conditions: read-out: apparent Kd, compound concentrations: 100 nM and 1000 nM (sheet 'Samples'), n = 1
# [8] = system: EPHA5; conditions: read-out: apparent Kd, compound concentrations: 100 nM and 1000 nM (sheet 'Samples'), n = 1
# [9] = system: BTK; conditions: read-out: apparent Kd, compound concentrations: 100 nM and 1000 nM (sheet 'Samples'), n = 1
# [10] = system: CDK17; conditions: read-out: apparent Kd; compound concentrations: 100 nM and 1000 nM (sheet 'Samples'), CATDS: 3.3819881865538602E-2; n = 1
# [11] = system: FLT4; conditions: read-out: apparent Kd, compound concentrations: 100 nM and 1000 nM (sheet 'Samples'), n = 1
# [12] = system: PLK4; conditions: read-out: apparent Kd, compound concentrations: 100 nM and 1000 nM (sheet 'Samples'), n = 1
# [13] = system: PRKD3; conditions: read-out: apparent Kd, compound concentrations: 100 nM and 1000 nM (sheet 'Samples'), n = 1
# [14] = system: TNK2; conditions: read-out: apparent Kd, compound concentrations: 100 nM and 1000 nM (sheet 'Samples'), n = 1
# [15] = system: ZAK; conditions: read-out: apparent Kd, compound concentrations: 100 nM and 1000 nM (sheet 'Samples'), n = 1
# [16] = system: AKT2; conditions: read-out: apparent Kd, n = 1
# [17] = system: JAK2; conditions: read-out: apparent Kd, compound concentrations: 100 nM and 1000 nM (sheet 'Samples'), n = 1
# [18] = system: MAP2K5; conditions: read-out: apparent Kd; compound concentrations: 100 nM and 1000 nM (sheet 'Samples'), CATDS: 2.4851428787040001E-2; n = 1
# [19] = compound concentrations:100 nM and 1000 nM (sheet 'Samples')
compound,measurement,setting,value
COc1cc(Nc2nccc(N3CCC(NC(=O)c4cccc(C#N)c4)C3)n2)cc(OC)c1OC (centres unmarked) [GSK1379751A],potency estimated from few doses,[1],817 nM
COc1cc(Nc2ccnc3cc(-c4ccncc4)ccc23)cc(OC)c1OC.Cl [GW494610A],potency estimated from few doses,"[2]; compound concentrations: 100 nM and 1000 nM (sheet 'Samples'), CATDS: 5.7571781244095399E-2",90.3 nM
same,potency estimated from few doses,[3]; CATDS: 3.91672481095015E-2,233 nM
same,potency estimated from few doses,[4]; CATDS: 2.3499572328162702E-2,1250 nM
same,potency estimated from few doses,[5]; CATDS: 2.9510558776715799E-2,536 nM
same,potency estimated from few doses,[6]; CATDS: 2.2209833673663099E-2,1620 nM
same,potency estimated from few doses,[7]; CATDS: 5.2882757998729699E-2,110 nM
CCn1cc(-c2ccnc3[nH]c(-c4cccc(CN(C)C)c4)cc23)c(-c2ccc(NC(=O)N(C)C)cc2)n1 [GSK1070916],potency estimated from few doses,[2]; [19],594 nM
Cc1ccc(O)cc1Nc1ccnc2cc(-c3ccccn3)ccc12.Cl [GW440139A],potency estimated from few doses,[3]; CATDS: 2.7107507605443299E-2,941 nM
same,potency estimated from few doses,[8]; CATDS: 4.7155213926178503E-2,97.2 nM
same,potency estimated from few doses,[4]; CATDS: 5.4162955802276501E-2,67.7 nM
same,potency estimated from few doses,[6]; CATDS: 2.53755109568197E-2,1570 nM
CC(C)c1nc(-c2cccc(NS(=O)(=O)c3ccccc3)c2)c(-c2ccnc(Nc3ccc4c(c3)CN(C)CC4)n2)s1 [GSK1649598A],potency estimated from few doses,[9]; CATDS: 1.37109395342906E-2,1210 nM
same,potency estimated from few doses,[10],124 nM
same,potency estimated from few doses,[5]; CATDS: 1.8057075383437201E-2,489 nM
same,potency estimated from few doses,[11]; CATDS: 1.55100813228086E-2,772 nM
same,potency estimated from few doses,[12]; CATDS: 4.8867140762819797E-2,66.8 nM
same,potency estimated from few doses,[13]; CATDS: 3.0357950556932599E-2,152 nM
same,potency estimated from few doses,[14]; CATDS: 1.5113768238236E-2,842 nM
same,potency estimated from few doses,[15]; CATDS: 1.7977927791487699E-2,495 nM
CCc1nc(-c2cccc(N(C)S(=O)(=O)c3ccccc3)c2)c(-c2ccnc(Nc3ccc(N4CCN(C(C)=O)CC4)nc3)n2)s1 [GSK1645895A],potency estimated from few doses,[15]; CATDS: 0.12983068767625999,2300 nM
O=C1N=C(NCc2cccs2)SC1Cc1ccc2ncccc2c1 (centres unmarked) [RO4629078-000],potency estimated from few doses,"[2]; compound concentrations: 100 nM and 1000 nM (sheet 'Samples'), CATDS: 8.1625100314479202E-3",1200 nM
same,potency estimated from few doses,[9]; CATDS: 1.32457116906247E-2,360 nM
same,potency estimated from few doses,[8]; CATDS: 1.5844356878219199E-2,259 nM
same,potency estimated from few doses,[4]; CATDS: 1.5393002457868701E-2,272 nM
same,potency estimated from few doses,[11]; CATDS: 1.2746443799933199E-2,389 nM
same,potency estimated from few doses,[12]; CATDS: 1.60355035004788E-2,254 nM
same,potency estimated from few doses,[13]; CATDS: 7.3913708056946199E-3,1750 nM
same,potency estimated from few doses,[14]; CATDS: 1.95530569334194E-2,183 nM
Cl.Oc1cccc(Nc2ccnc3cc(-c4ccncc4)ccc23)c1 [GW494601A],potency estimated from few doses,[3]; CATDS: 3.10657492682959E-2,211 nM
same,potency estimated from few doses,[8]; CATDS: 3.7293479964616502E-2,113 nM
same,potency estimated from few doses,[4]; CATDS: 2.51104508673669E-2,479 nM
same,potency estimated from few doses,[11]; CATDS: 2.2541605457452998E-2,773 nM
same,potency estimated from few doses,[7]; CATDS: 1.9274779311166401E-2,1830 nM
same,potency estimated from few doses,[15]; CATDS: 1.9718010562251101E-2,1580 nM
Cc1cccc(-c2cc(-c3c[nH]nc3-c3ccccn3)ccn2)c1 [GW679395X],potency estimated from few doses,[16]; [19],2340 nM
O=C1N=C(NCCc2cccc(Cl)c2)S/C1=C\c1ccc2ncccc2c1 [RO4509201-000],potency estimated from few doses,[17]; CATDS: 7.2632093710390006E-2,736 nM
COc1cccc(-n2ncc3c(N/N=C/c4ccc(C(=O)NCCN(C)C)cc4)ncnc32)c1.Cl [GW784307A],potency estimated from few doses,[3]; CATDS: 3.8430447981996803E-2,486 nM
same,potency estimated from few doses,[18],2320 nM
same,potency estimated from few doses,[15]; CATDS: 3.20798372195591E-2,834 nM
COc1ccc(Nc2nccc(N3CCC(NC(=O)Nc4ccc5c(c4)OCO5)C3)n2)cc1 (centres unmarked) [GSK1379745A],potency estimated from few doses,"[16]; compound concentrations: 100 nM and 1000 nM (sheet 'Samples'), CATDS: 4.5642212363568399E-2",1150 nM
same,potency estimated from few doses,[3]; CATDS: 0.106136196425884,316 nM
CS(=O)(=O)CCNCc1ccc(-c2ccc3ncnc(Nc4ccc(OCc5cccc(F)c5)c(C(F)(F)F)c4)c3c2)o1 [GW576484X],potency estimated from few doses,"[16]; compound concentrations: 100 nM and 1000 nM (sheet 'Samples'), CATDS: 4.5987801057845099E-2",2420 nM
same,potency estimated from few doses,[8]; CATDS: 6.1198720687785702E-2,1290 nM
same,potency estimated from few doses,[6]; CATDS: 5.1625153721040297E-2,1830 nM
same,potency estimated from few doses,[7]; CATDS: 4.7895996711747497E-2,2180 nM
Cc1ccc(O)cc1Nc1ccnc2cc(-c3ccc(CN4CCCCC4)o3)ccc12 [GW557777X],potency estimated from few doses,[3]; CATDS: 2.1920480328631101E-2,73.2 nM
same,potency estimated from few doses,[9]; CATDS: 1.36078174892899E-2,960 nM
same,potency estimated from few doses,[8]; CATDS: 3.4723791615605203E-2,15.6 nM
same,potency estimated from few doses,[4]; CATDS: 9.2243435191231293E-2,1.47 nM
same,potency estimated from few doses,[11]; CATDS: 1.3507307153085599E-2,1020 nM
same,potency estimated from few doses,[13]; CATDS: 1.7058744664209799E-2,226 nM
same,potency estimated from few doses,[15]; CATDS: 1.4248568360294899E-2,672 nM
CN1C(=O)c2ccccc2N(C)c2nc(Nc3cnn(C4CCNCC4)c3)ncc21 [XMD-17-51],potency estimated from few doses,"[2]; compound concentrations: 100 nM and 1000 nM (sheet 'Samples'), CATDS: 0.169613052671825",6.84 nM
same,potency estimated from few doses,[3]; CATDS: 1.5845545997130402E-2,986 nM
same,potency estimated from few doses,[17]; CATDS: 1.8456350462982201E-2,580 nM
same,potency estimated from few doses,[12]; CATDS: 4.7474552673817297E-2,56.7 nM
same,potency estimated from few doses,[13]; CATDS: 1.40532268775709E-2,1650 nM
CNC1=NC(=O)/C(=C/c2ccc3ncccc3c2)S1 [RO4595949-000],potency estimated from few doses,[17]; CATDS: 6.3201453255696996E-2,790 nM

# — PMC11062922 (Nature Chemical Biology, 2023)
